Assay outcomes (PubChem)
The sample as a whole holds a higher share of hits than the screen did.
KDM5B inhibitor – KDM5B demethylase inhibition | Q9UGL1 | KDM5B demethylase, FDH-coupled NADH fluorescence (FDH is formaldehyde dehydrogenase) | Potency, µM (titrated, usually from 57.7 µM), hits mostly inhibitors | hit rate 2.6% among 220,000; active = well fitted inhibition curve with a large enough effect; note: 0% is about no effect; nearly all actives have a fitted effect of over 70% in size
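Here, H3K4me3 peptide (12.5 µM in substrate mix) is demethylated by KDM5BΔAP, 200 nM final, after 10 min compound exposure. Formaldehyde product is coupled through FDH (0.25 U/mL in mix) to NADH fluorescence; 30-min ΔRFU feeds dose-response curves.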
* hit, by the source's call; i = inactive. Potency is the fitted concentration of half-maximal effect.

SMILES	KDM5B inhibitor
c1cc(-c2noc([C@@H]3CCCN3Cc3ncc[nH]3)n2)cc(N2CCOCC2)n1	31.6µM*
CCc1ccc(CNCc2ccco2)cc1	i
COc1cccc2cc(C(=O)NC3CCN(Cc4ccc(Cl)cc4)CC3)c(=O)oc12	i
Cc1ccc(F)cc1-n1nc(-c2c(C)nc3scc(CC(=O)NCC(C)C)n3c2=O)cc1C	28.2µM*
O=C(CC[C@@H]1CNC(=O)[C@@H]2C[C@H](NC(=O)Nc3cccc(Cl)c3)CN12)NCc1cccnc1	i
CCc1ccc(S(=O)(=O)N2CCC(OC3CCN(Cc4ccccc4)CC3)CC2)cc1	i
N#Cc1ccc(NC(=O)COc2ccc3cc(Br)ccc3c2)cc1	i
CCC(CNC(=O)c1cc2ccccc2oc1=O)c1ccccc1 (stereo not drawn)	i
COc1ccc(-c2noc([C@@H]3CCCN3C(=O)c3ccc(OC)c(OC)c3)n2)cc1	i
CN1CCC2(C1)CN(Cc1ccccc1)c1ccc(C(=O)NC3CCC(O)CC3)cc12 (stereo not drawn)	39.8µM*
CCCCOC(=O)C[N+](C)(C)C/C=C(/C)Cl	i
O=C(Cc1c[nH]c2ncc(-c3ccsc3)cc12)N1CCOCC1	31.6µM*
COc1ccc(NC(=O)CSC2=Nc3ccccc3C3=NC(C(C)C)C(=O)N23)cc1OC (stereo not drawn)	i
Cc1ccc(C(=O)C(C#N)C(=O)NCc2ccccc2)cc1C (stereo not drawn)	i
Cc1cc(C)c(NC(=O)CCNC(=O)Cc2ccccc2)c(C)c1	i
Cc1cc(C(=O)NC2CCN(Cc3ccccc3)CC2)c2c(C)nn(-c3cccc(F)c3)c2n1	i
Cc1ccccc1-n1nc(C)c(CCC(=O)NCC2CC2)c1Oc1cccc(F)c1	i
COCCN1C(=O)c2ccccc2C(C(=O)Nc2ccc(OC)cc2)C12CCCC2 (stereo not drawn)	15.8µM*
CN1C(=O)Cc2cc(C(=O)NC3CCN(Cc4ccccc4)CC3)ccc21	i
CCOc1ccc2c(c1)cc(C(=O)N1CCCCC1)n2C	i
O=C(Nc1ccccn1)c1cc(-c2ccncc2)nc2ccccc12	i
ClC(C[n+]1ccccc1)C[n+]1ccccc1	i
O=C(Cc1c[nH]c2ncc(-c3cccnc3)cc12)Nc1ccc(F)cc1	i
O=C(N[C@@H](C(=O)NCc1cccnc1)c1ccccc1)C(c1ccccc1)c1ccccc1	i
Cc1ccc(-c2cnc(CCC(=O)N3CC(C(=O)N(C)C)Oc4ccccc43)o2)cc1C (stereo not drawn)	i
SMILES	KDM5B inhibitor
Cc1ccc(NC(=O)Cn2c(C)cc(C)c(C#N)c2=O)cc1F	i
COc1cc(NC(=O)C(=O)NCCc2ccccc2)ccc1N1CCCCS1(=O)=O	i
COc1cccc(-c2cc(C(=O)NC3CC3)c3ccccc3n2)c1	i
Cc1cc(SCC(=O)NC2(C)CCS(=O)(=O)C2)nc2c(C)cccc12 (stereo not drawn)	i
CC(OC(=O)Cc1c[nH]c2ccccc12)C(=O)NC(N)=O (stereo not drawn)	i
O=CN1CCN(C(C(=O)O)c2cn(Cc3ccccc3)c3ccc(C(=O)O)cc23)CC1 (stereo not drawn)	i
COc1ccc(CNC(=O)CCn2ccn3nc4c(c3c2=O)CCCC4)c(OC)c1	i
CCCCCOC(=O)c1c(C)oc2cc(C)c(NS(=O)(=O)c3cccs3)cc12	i
CN1CCC2(C1)CN(Cc1ccccc1)c1ccc(C(=O)NCc3cccs3)cc12 (stereo not drawn)	35.5µM*
Cc1nc2cc(NS(=O)(=O)c3ccc(C(C)(C)C)cc3)ccc2o1	i
O=C1COc2ccc(S(=O)(=O)NC3CCCCCC3)cc2N1Cc1noc(C2CC2)n1	i
Cc1nc2ccc(C(=O)OC(C)C(=O)NC3CCCCCC3)cc2nc1C (stereo not drawn)	i
N#CC(C(=O)/C=C/c1ccccc1)C(=O)NC1CCCCC1 (stereo not drawn)	i
O=C(Nc1ccc2oc(-c3ccccc3F)nc2c1)c1ccc(Cl)cc1	i
O=C1CC(c2ccccc2)N(C(=O)C2CC2)CCCN(C(=O)c2ccc3ccccc3n2)CCN1 (stereo not drawn)	i
CNC(=O)c1cccc(NC(=O)CSCc2csc(-c3ccc(C(C)C)cc3)n2)c1	i
CCOC(=O)c1ccoc1CN(CC)CC	i
COCc1cn(C[C@H]2C[C@@H](NCc3cccnc3)[C@H](O)[C@@H]2O)nn1	35.5µM*
O=C1/C(=C/c2ccc(Cl)c(Cl)c2)Cc2ccccc21	i
OC1CC(c2cc(N3CCN(c4nsc5ccccc45)CC3)ncn2)C1 (stereo not drawn)	31.6µM*
COc1ccc(C(=O)NCC(O)c2ccc(C)cc2)cc1 (stereo not drawn)	i
CN1Cc2c(cc(N3CCOCC3)nc2-c2cccc(C(F)(F)F)c2)C1=O	i
O=C1Nc2ccc(-c3ccccc3)cc2C(=O)N2CCN(C(=O)c3cccc(F)c3)C[C@H]12	28.2µM*
O=C1CCCCC1Sc1nc2cc(Cl)ccc2s1 (stereo not drawn)	i
CC(=O)N1C[C@@H]2CCCN3CCC[C@@H]([C@H]23)[C@H]1CCCC(=O)N1CCN(C)CC1	25.1µM*
SMILES	KDM5B inhibitor
Cc1ccc(-c2noc(CNc3ccc(Cl)c(Cl)c3)n2)cc1	i
CN(C)C(=O)C1CCc2nnc(-c3ccc(Cl)nc3)n21 (stereo not drawn)	i
Cc1cccn2c3c(c(=O)nc12)C(c1cccc(F)c1)CC(=O)N3 (stereo not drawn)	i
CC(C)CCN1CCN(C(=O)CCCc2ccccc2)CC1	i
CCc1noc(-c2nc(-c3ccc4c(c3)OCO4)no2)n1	i
CC(C)(CNC(=O)c1nn(Cc2ccccc2)c(=O)c2ccccc12)N1CCOCC1	i
CSc1ccc(CNC(=O)c2cc3c(=O)[nH]c(C)cn3n2)cc1	i
CC(=O)Nc1ccc(C(=O)N2CCN(C3CCNCC3)C(=O)C2)cc1	i
N#Cc1ccc(-c2ccc(OCc3ccc(C(N)=O)cc3)cc2)cc1	i
CN(CC(=O)NC(=O)NCC(F)(F)F)Cc1cccc(F)c1	i
COCc1cc(=O)n(CC(=O)Nc2cccc(SC)c2)c(N2CCOCC2)n1	i
Cc1cc(C(=O)OCC(=O)NCc2ccc(F)cc2)c2ccccc2n1	i
O=C(c1nc(-c2ccc(Cl)cc2)c2cnccn12)N1CCOCC1	31.6µM*
CC(=O)Nc1ccc(C2(C(=O)N3CCN(c4ccccn4)CC3)CCCCC2)cc1	28.2µM*
O=C(CSc1ncnc2ccccc12)Nc1ccc(F)c(F)c1F	i
Nc1c(C(=O)NC2CCCC2)cnn1-c1ccccc1	i
Cc1oc(-c2ccc(C(=O)NCCc3ccc(Cl)cc3)cc2)nc1CSc1ccccc1	i
CN(C)CCC(OC(=O)C1(c2ccccc2)CCCC1)c1ccccc1 (stereo not drawn)	i
O=S(=O)(NCCO)c1ccc(-c2ccc(S(=O)(=O)NCCO)cc2)cc1	i
Cc1ccc(S(=O)(=O)C(CNC(=O)c2ccc(F)c(F)c2)c2ccco2)cc1 (stereo not drawn)	i
O=C(O)CCC(=O)N[C@H]1CCN2C(=O)c3cc(-c4ccccc4F)ccc3NC(=O)[C@H]12	i
COc1ccc(C)cc1S(=O)(=O)Nc1ccc(Nc2nc(C)cc(N3CCCC3)n2)cc1	i
CN1Cc2ccc(NCc3ccccc3)nc2C(C)(C(=O)NCc2ccccc2)C1 (stereo not drawn)	i
Cc1ccc(-c2cc(C(=O)NC3CC3)c3ccccc3n2)cc1	i
N#Cc1c2c(c3nncn3c1NCc1ccncc1)CN(Cc1ccccc1)CC2	i
